Laboratory results reported in PubChem BioAssay.
Calls of active or inactive are those of the source. Cut-off read from the data, not from the text of the source, unless noted: active = inhibition above about 42%; inactive = the rest.

Target: Nuclear receptor subfamily 5 group A member 2 (Homo sapiens) (UniProt O00482)
Experiment: LRH-1 (NR5A2) inverse agonists, retest, confirmation, cell-based, luminescence (AID 651613);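 note: HEK293T cells co-transfected with LRH-1 and StAR promoter luciferase reporter; 0% = vehicle wells and 100% = parental cells lacking receptor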
Settings: cell-based LRH-1 luciferase reporter, inverse agonism; at 3.6 µM; hits give high values

Chain of Nuclear receptor subfamily 5 group A member 2 (Homo sapiens) (O00482 whole entry, looked up): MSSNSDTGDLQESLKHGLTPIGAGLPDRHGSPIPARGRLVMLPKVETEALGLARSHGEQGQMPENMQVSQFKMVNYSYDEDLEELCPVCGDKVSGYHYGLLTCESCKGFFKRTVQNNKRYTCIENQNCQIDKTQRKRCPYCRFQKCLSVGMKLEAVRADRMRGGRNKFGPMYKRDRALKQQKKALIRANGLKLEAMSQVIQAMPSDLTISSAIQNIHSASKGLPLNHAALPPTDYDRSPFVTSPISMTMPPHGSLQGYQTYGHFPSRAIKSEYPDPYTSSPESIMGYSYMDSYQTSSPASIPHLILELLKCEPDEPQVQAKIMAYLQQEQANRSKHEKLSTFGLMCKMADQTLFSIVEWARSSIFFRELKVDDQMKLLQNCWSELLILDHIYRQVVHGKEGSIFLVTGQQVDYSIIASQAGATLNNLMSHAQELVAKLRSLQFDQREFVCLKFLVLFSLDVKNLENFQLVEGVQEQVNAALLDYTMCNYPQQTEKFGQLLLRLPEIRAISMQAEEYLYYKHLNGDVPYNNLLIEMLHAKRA

| Compound | inhibition |
| --- | --- |
| Nc1ccc2c(c1)C(=O)C(=O)c1ccccc1-2 | 110% (active) |
| CCN1/C(=C/C=C/c2oc3ccc(-c4ccccc4)cc3[n+]2CC)Oc2ccc(-c3ccccc3)cc21 | 110% (active) |
| COc1ccc(S(=O)(=O)/N=C2\C=C(Nc3ccc(O)cc3)C(=O)c3ccccc32)cc1 | 107% (active) |
| Cc1ccc(C(C)C)c(OCc2ccc(C(=O)N/N=C/c3ccc(O)cc3O)cc2)c1 | 100% (active) |
| O=c1c2ccccc2nc(N/N=C/c2c(O)ccc3ccccc23)n1O | 101% (active) |
| Cn1nc(-c2ccccn2)nc2c(=O)n(C)c(=O)nc1-2 | 58.9% (active) |
| Oc1ccccc1N=Nc1nc(-c2ccccc2)c(-c2ccccc2)[nH]1 | 98.3% (active) |
| COc1cccc(N2CCN(c3ncnc4c3[nH]c3ccc(F)cc34)CC2C)c1 (centres undefined) | 108% (active) |

Target: Steroidogenic factor 1 (Homo sapiens) (UniProt Q13285)
Sequence (Q13285 whole entry, looked up): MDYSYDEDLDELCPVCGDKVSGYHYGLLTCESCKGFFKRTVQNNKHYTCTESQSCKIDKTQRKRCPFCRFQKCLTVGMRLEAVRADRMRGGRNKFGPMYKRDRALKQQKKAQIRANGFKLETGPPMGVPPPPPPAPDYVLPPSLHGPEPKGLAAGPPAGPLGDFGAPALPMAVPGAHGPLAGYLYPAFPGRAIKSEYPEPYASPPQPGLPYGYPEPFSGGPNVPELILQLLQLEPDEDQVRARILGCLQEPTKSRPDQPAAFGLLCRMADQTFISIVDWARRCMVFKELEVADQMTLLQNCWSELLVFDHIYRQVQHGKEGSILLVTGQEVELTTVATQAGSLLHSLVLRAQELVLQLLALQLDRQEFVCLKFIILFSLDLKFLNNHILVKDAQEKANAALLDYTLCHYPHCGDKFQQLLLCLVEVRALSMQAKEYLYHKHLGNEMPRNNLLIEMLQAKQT
Experiment: SF1 (NR5A1) inverse agonists, counter-screen for LRH-1 inverse agonist project, cell-based, luminescence, high throughput (AID 651614; in the data active = inhibition above about 44%;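 note: cells cotransfected with StAR promoter reporter and SF1 expression vector; 0% = vehicle on cells with receptor and 100% = vehicle on cells lacking receptor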)
Settings: cell-based SF1 luciferase reporter, at 3.6 µM, hits give high values

| Compound | inhibition |
| --- | --- |
| Nc1ccc2c(c1)C(=O)C(=O)c1ccccc1-2 | 98.9% (active) |
| CCN1/C(=C/C=C/c2oc3ccc(-c4ccccc4)cc3[n+]2CC)Oc2ccc(-c3ccccc3)cc21 | 97.2% (active) |
| COc1ccc(S(=O)(=O)/N=C2\C=C(Nc3ccc(O)cc3)C(=O)c3ccccc32)cc1 | 96.7% (active) |
| Cc1ccc(C(C)C)c(OCc2ccc(C(=O)N/N=C/c3ccc(O)cc3O)cc2)c1 | 80.9% (active) |
| O=c1c2ccccc2nc(N/N=C/c2c(O)ccc3ccccc23)n1O | 90.2% (active) |
| Cn1nc(-c2ccccn2)nc2c(=O)n(C)c(=O)nc1-2 | 73.7% (active) |
| Oc1ccccc1N=Nc1nc(-c2ccccc2)c(-c2ccccc2)[nH]1 | 84% (active) |
| COc1cccc(N2CCN(c3ncnc4c3[nH]c3ccc(F)cc34)CC2C)c1 (centres undefined) | 97.8% (active) |

System: not listed separately
Experiment: VP16 transactivation reporter inhibitors, counter-screen for LRH-1 inverse agonist project, cell-based, luminescence, high throughput (AID 651615; in the data active = inhibition above about 33%)
Settings: Gal4-VP16 luciferase reporter cells, at 3.6 µM, hits give high values

| Compound | inhibition |
| --- | --- |
| Nc1ccc2c(c1)C(=O)C(=O)c1ccccc1-2 | 99.1% (active) |
| CCN1/C(=C/C=C/c2oc3ccc(-c4ccccc4)cc3[n+]2CC)Oc2ccc(-c3ccccc3)cc21 | 96.4% (active) |
| COc1ccc(S(=O)(=O)/N=C2\C=C(Nc3ccc(O)cc3)C(=O)c3ccccc32)cc1 | 97.2% (active) |
| Cc1ccc(C(C)C)c(OCc2ccc(C(=O)N/N=C/c3ccc(O)cc3O)cc2)c1 | 71.2% (active) |
| O=c1c2ccccc2nc(N/N=C/c2c(O)ccc3ccccc23)n1O | 78.3% (active) |
| Cn1nc(-c2ccccn2)nc2c(=O)n(C)c(=O)nc1-2 | 75.1% (active) |
| Oc1ccccc1N=Nc1nc(-c2ccccc2)c(-c2ccccc2)[nH]1 | 65.3% (active) |
| COc1cccc(N2CCN(c3ncnc4c3[nH]c3ccc(F)cc34)CC2C)c1 (centres undefined) | 97.2% (active) |
